# Screening results deposited in PubChem BioAssay by National Center for Advancing Translational Sciences (NCATS).
# A selection: hits, their analogues and other compounds. The true share with any hit is near 2.4%.
# D2 ag-1: agonists of human D2 dopamine receptor. hit rate 0.53% among 340,000. P14416. HEK293 T-REx D2 cells, calcium flux agonist mode. AID 485358. activation, % at 2 µM;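 active = activation over 3 SD above normal in the single-dose calcium agonist read, cut at about 30% in these data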
#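 Tetracycline-induced HEK293 T-REx cells with force-coupled D2 receptor, plated overnight at 30 C, loaded with no-wash calcium dye. After a 10 s baseline, compound was pin-added and calcium flux read kinetically for 180 s; calcium rises flagged agonists.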
# D2 PAM-1: human D2 receptor positive allosteric modulation. P14416. DiscoveRx D2 beta-arrestin cells, luminescence, 90 min; 100% = 57 uM dopamine signal. potentiation, % (test concentration not listed). hit rate 0.23% among 360,000. AID 624464; in the data active = potentiation above about 50%; inconclusive = mostly about 30% to 49%
#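 PathHunter D2 cells, attached overnight at 37 deg C, received compound in DMSO plus dopamine at EC20 (50 nM final) for 90 min at 37 deg C. Beta-arrestin recruitment was read as luminescence after 1 h with detection reagent at ambient temperature.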
# D2 ag-2: human D2 receptor agonism in beta-arrestin assay | P14416 | DiscoveRx PathHunter D2 beta-arrestin, luminescence, 90 min; 100% = 57 uM dopamine signal | activation, % (no concentration beside the values) | hit rate 0.084% among 360,000 | AID 624465; in the data active = activation above about 40%; inconclusive = between about 15% and that limit
#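 Agonist mode: compounds alone added to overnight-plated D2 PathHunter cells for 90 min at 37 C, with 57 uM final dopamine (EC100) defining full response. Beta-arrestin recruitment detected by chemiluminescent reagent, read after 1 h at ambient temperature.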
# D2 antag: D2 dopamine receptor (human) antagonism; hit rate 2% among 340,000; P14416; inhibition, % at 10 µM; HEK293 TREx D2 cells, calcium flux, dopamine EC80; AID 485344; in the data active = inhibition above about 30%; inactive = below that, where a call was filed
#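 Overnight-induced (tetracycline, 30 C) HEK293 T-REx cells carrying force-coupled D2 receive a no-wash calcium dye, then compound, then EC80 dopamine at 180 s; signals are read kinetically throughout.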
# B2AR arrestin: beta2AR (human) beta-arrestin recruitment activity; P07550; beta-arrestin recruitment to beta2AR, cell-based reporter; hit rate 0.02% among 330,000; Potency, µM (titrated, usually from 46.1 µM), usual class: activators; also: nearly all actives have a fitted effect of over 65% in size
# D2 PAM-2: positively modulates the human D2 dopamine receptor allosterically | potentiation, % at 10 µM | HEK293 T-REx D2, calcium flux, EC20 dopamine potentiation | hit rate 0.34% among 340,000 | P14416;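 active = potentiation over 3 SD above the plate norm, cut at about 30% in these data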
#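 Tetracycline-induced Hek293 Trex D2 cells, force-coupled to calcium, loaded with no-wash calcium dye. Compound added with 180 s kinetic read for agonism, then EC20 dopamine and a further 180 s read for potentiation.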
# D3 ag: activates human D3 dopamine receptor beta-arrestin recruitment; Potency, µM (series often up to 76.9 µM), most hits filed as activators; hit rate 4% among 2,300; DiscoveRx D3 beta-arrestin cells, luminescence, 90 min; shares compounds with D2 ag-1; also: nearly all actives have a fitted effect of over 70% in size
# Target sequence (P35462 whole entry, looked up): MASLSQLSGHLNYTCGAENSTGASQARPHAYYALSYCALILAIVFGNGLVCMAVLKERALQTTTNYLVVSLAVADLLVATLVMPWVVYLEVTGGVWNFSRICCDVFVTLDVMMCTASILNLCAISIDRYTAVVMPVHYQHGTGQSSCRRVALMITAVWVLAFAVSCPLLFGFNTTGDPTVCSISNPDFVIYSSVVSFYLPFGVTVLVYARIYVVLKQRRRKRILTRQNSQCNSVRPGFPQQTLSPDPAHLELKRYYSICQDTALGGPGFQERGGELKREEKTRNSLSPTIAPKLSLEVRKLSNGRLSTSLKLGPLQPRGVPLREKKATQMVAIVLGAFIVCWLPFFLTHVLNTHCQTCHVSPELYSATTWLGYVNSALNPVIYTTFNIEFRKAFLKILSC
# D2 ag-3: D2 receptor agonism, beta-arrestin counterscreen | shares compounds with D2 ag-1 | DiscoveRx PathHunter D2 beta-arrestin, luminescence, 90 min; response scale: percent relative to full dopamine signal | Potency, µM (highest dose often 76.9 µM), most hits filed as activators | hit rate 5.9% among 2,300; also: nearly all actives have a fitted effect of over 70% in size
# Numbers stand for hits; n = inactive; u = inconclusive; x = not tested or not shown. Unless noted, calls follow the shape of the dose curve; as a rule, active = well fitted activation curve with a large enough effect; inconclusive = small, poorly fitted or top-dose-only effect; inactive = flat fitted curve, though single readings scatter.
SMILES,D2 ag-1,D2 PAM-1,D2 ag-2,D2 antag,B2AR arrestin,D2 PAM-2,D3 ag,D2 ag-3
O=C(NCCN1CCN(c2ccccc2)CC1)Nc1ccccc1Cl,63.5,n,n,34.6,n,n,u,n
CC(C)NC(=O)c1onc(CSc2ccc(F)cc2)c1C(=O)NC(C)C,n,n,n,n,n,n,x,x
Cc1cc(C)n(C(=O)CNc2cccc(Cl)c2C)n1,n,n,n,n,n,n,x,x
COC(=O)[C@@]1(C)[C@H]2C(=O)N(Cc3ccccc3)C(=O)[C@H]2[C@H]2CN=C(SCc3ccc(Cl)cc3)N21,x,n,n,x,n,x,x,x
Cc1cccc(N2C(=O)C(O)=C(C(=O)c3cccs3)C2c2cccc(Oc3ccccc3)c2)n1 (centres undefined),n,n,n,n,n,n,x,x
O=C(NCCN1CCN(c2ccccc2)CC1)Nc1cccc(Br)c1,n,n,n,n,n,n,x,x
OCCC1CN(Cc2c(F)cccc2Cl)CCN1C1CCCC1 (centres undefined),n,n,n,n,n,n,x,x
CCC(C)C(=O)N1CCc2cc(-c3csc(N)n3)ccc21 (centres undefined),n,n,n,n,n,n,n,n
CCC1CCC(N2CCN(c3ccc(F)cc3)CC2)CC1 (centres undefined),n,n,n,n,n,n,x,x
CCN1C(=NCC(C)C)N[C@@H](c2ccccc2)[C@H](C(=O)OC)[C@H]1C,x,x,x,x,n,x,x,x
COc1ccc(OC)c(S(=O)(=O)N2CCc3ccccc32)c1,n,n,n,n,n,n,x,x
Cc1ccc(OCC(=O)O/N=C(\N)c2ccncc2)cc1C,n,n,n,n,n,n,x,x
CCOC(=O)NN1C(=O)c2ccccc2NC1c1ccccc1 (centres undefined),n,n,n,n,n,n,x,x
O=c1c2cccnc2[nH]c(=S)n1CCCN1CCN(c2ccccc2F)CC1,81.5,n,u,115.5,n,n,n,u
Cc1ccccc1-c1cc(C(=O)NCC2CC2)nn1CC1CC(c2cccc([N+](=O)[O-])c2)=NO1 (centres undefined),n,n,n,n,n,n,n,n
O=C(NCCN1CCN(c2ccccc2)CC1)Nc1ccc(Cl)cc1,75.3,n,n,82.2,n,n,n,u
O=C(OCC(=O)N1CCCC1)c1cc(=O)c2ccccc2o1,x,n,n,x,n,x,x,x
O=[N+]([O-])c1c(NCCO)cc(N2CCN(Cc3ccc4c(c3)OCO4)CC2)c2nonc12,40.2,n,n,n,n,n,n,n
c1coc(-c2nc(N=C3N=c4ccccc4=N3)[nH]c2-c2ccco2)c1,x,n,n,x,x,x,x,x
Cc1ccc(C[C@@H](NS(=O)(=O)c2ccc(C(=O)O)cc2)C(=O)O)cc1,x,x,x,x,n,x,x,x
COc1ccc([C@H]2CC(=O)C=C(c3ccc4c5c(cccc35)CC4)C2)cc1,n,n,n,n,n,n,n,n
CC(C)Oc1ccc(/C=C(/NC(=O)c2ccccc2)C(=O)NCCC(=O)O)cc1,n,n,n,n,n,n,x,x
CCOC(=O)C1(C(F)(F)F)N=C(C(F)(F)F)Nc2cc(C)c(C)cc21 (centres undefined),n,n,n,n,n,n,n,n
Cc1cc(C)c(S(=O)(=O)NC2CC(C)(C)NC(C)(C)C2)cc1C,30,n,n,n,n,n,n,n
CCOc1cc(S(=O)(=O)NCc2ccccc2)ccc1Br,n,n,n,n,n,n,x,x
CCOC(=O)C1CCN(CC(O)COc2ccc(C(=O)CC)cc2)CC1 (centres undefined),79,n,u,56,n,n,n,u
CCCN1CCN(CCNC(=O)Nc2ccccc2Cl)CC1,n,n,n,n,n,n,x,x
COc1cc(CC(=O)Nc2ccc3nc(C)sc3c2)cc(OC)c1OC,56,n,n,n,n,n,n,n
Cc1nc(C)c(/C(O)=C\c2nc3ccc([N+](=O)[O-])cc3oc2=O)o1,x,n,n,x,n,x,x,x
